Screening data: PubChem BioAssay, several laboratories
Hits are enriched below; roughly 1.6% of the tested compounds scored in any of these assays.
LYPLA2 inh: LYPLA2 inhibitors, primary screen, counter-screen for PME1 inhibitor project, biochemical, fluorescence polarization, FP-Rh probe ABPP | 320,000 compounds, 0.38% hits | recombinant LYPLA2 | AID 2177, 2009 | Acyl-protein thioesterase 2 (Homo sapiens), O95372 | inhibition, % at 5.9 µM;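 active = inhibition above the screen-wide mean plus 3 SD, limit set per campaign, cut at about 26% in these data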;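 also: 0% = LYPLA2 with DMSO and 100% = wells lacking LYPLA2 enzyme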
Fam108B counter: mouse Fam108B serine hydrolase inhibitors, primary screen, counter-screen for RBBP9 inhibitor project, biochemical, fluorescence polarization; 300,000 compounds, 0.33% hits; AID 1947, 2009; recombinant Fam108B, FP-Rh probe fluorescence polarization; inhibition, % at 9.51 µM;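 active = inhibition above the screen mean inhibition plus 3 SD, computed separately per campaign, cut at about 18% in these data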;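 also: inhibitors lower polarization as less probe binds the enzyme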
MEX-5 binding: MEX-5 zinc finger RNA-binding disruptors – biochemical, C. elegans, fluorescence polarization, MLPCN library, primary screen; Zinc finger protein mex-5 (Caenorhabditis elegans), Q9XUB2; MEX-5/FITC-TCR2 RNA binding; stronger effect = lower value; activity score (negative = inhibition of binding), % at 10 µM; 300,000 compounds, 0.38% hits;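 active = inhibition past about -25% in most replicates, and total fluorescence under double the plate's negative control median, limit read from the data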;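 also: 0% = DMSO and -100% = 5 µM competing unlabeled TCR2 RNA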
Target sequence (Q9XUB2 whole entry, looked up): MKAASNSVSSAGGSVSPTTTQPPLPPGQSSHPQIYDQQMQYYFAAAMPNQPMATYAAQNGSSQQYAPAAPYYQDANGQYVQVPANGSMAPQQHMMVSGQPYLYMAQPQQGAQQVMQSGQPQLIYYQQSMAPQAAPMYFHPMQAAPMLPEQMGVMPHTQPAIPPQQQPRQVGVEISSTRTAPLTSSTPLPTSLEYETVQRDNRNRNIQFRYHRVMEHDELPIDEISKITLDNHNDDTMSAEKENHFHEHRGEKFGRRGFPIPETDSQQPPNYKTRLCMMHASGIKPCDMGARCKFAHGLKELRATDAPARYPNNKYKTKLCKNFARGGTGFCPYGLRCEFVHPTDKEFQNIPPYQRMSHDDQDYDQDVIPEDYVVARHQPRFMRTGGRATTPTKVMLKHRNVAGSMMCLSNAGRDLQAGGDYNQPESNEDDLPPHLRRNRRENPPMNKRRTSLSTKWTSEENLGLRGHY
PREPL inhibitor: PREPL enzyme inhibitors, primary screen, biochemical, fluorescence polarization; recombinant PREPL, fluorescence polarization activity-based probe; Prolyl endopeptidase-like (Homo sapiens), Q4J6C6; AID 2751, 2010; 320,000 compounds, 0.68% hits; inhibition, % at 5.96 µM; in the data active = inhibition above about 43%;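 also: 0% = enzyme with DMSO and 100% = wells lacking enzyme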
PME-1 primary: PME-1 inhibitors via competitive probe labeling, primary screen, biochemical, fluorescence polarization, FP-Rh probe, HTS; Protein phosphatase methylesterase 1 (Homo sapiens), Q9Y570; recombinant PME-1; inhibition, % at 5.9 µM; 320,000 compounds, 0.53% hits; AID 2130, 2009;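 active = inhibition above the campaign mean of all compounds plus 3 SD, cut at about 26% in these data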;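 also: competitive labeling of PME-1 active site by serine hydrolase directed probe; 0% = PME-1 with DMSO and 100% = wells lacking PME-1 enzyme; inhibitors block probe labeling so polarization falls and inhibition rises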
LYPLA1 counter: LYPLA1 inhibitors, primary screen, counter-screen for PME1 inhibitor project, biochemical, fluorescence polarization, FP-Rh probe ABPP. AID 2174, 2009. inhibition, % at 5.9 µM. recombinant LYPLA1. 320,000 compounds, 0.16% hits;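 active = inhibition above the mean of all tested compounds plus 3 SD, set per campaign, cut at about 14% in these data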;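 also: inhibitors block serine hydrolase probe labeling of LYPLA1 so polarization falls; 0% = enzyme with DMSO and 100% = wells lacking LYPLA1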
LYPLA2 confirm: LYPLA2 inhibitors, retest, confirmation, counter-screen for PME1 inhibitor project, biochemical, fluorescence polarization, FP-Rh probe ABPP; shares compounds with LYPLA2 inh; recombinant LYPLA2; inhibition, % at 5.9 µM; 1,100 compounds, 72% hits; AID 2232, 2010;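 active = mean inhibition across replicates above the hit cutoff set in the primary screen, cut at about 26% in these data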;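 also: blocked labeling of the enzyme by serine hydrolase FP-Rh probe lowers polarization; 0% = enzyme with DMSO and 100% = wells lacking LYPLA2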
LYPLA2 gel ABPP: LYPLA2 inhibitors in proteome, late-stage follow-up, gel-based competitive ABPP, fluorescence, assay provider. shares compounds with LYPLA2 inh. AID 652029, 2013. rhLYPLA2 in mouse brain proteome, gel ABPP FP-Rh. inhibition, % at 20 µM. 150 compounds, 30% hits;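 active = inhibition of LYPLA2 enzyme probe labeling above about 50%, limit read from the data; inactive = inhibition below that limit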;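 also: loss of FP-Rh probe labeling of the LYPLA2 gel band measured as band density; 0% = DMSO only control band and 100% = blank gel background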
The depositor's hits bear a star; . = no result given.

SMILES	LYPLA2 inh	Fam108B counter	MEX-5 binding	PREPL inhibitor	PME-1 primary	LYPLA1 counter	LYPLA2 confirm	others
Cc1cc(C)cc(Oc2coc3cc(OC(=O)c4cccs4)ccc3c2=O)c1	29*	-9	-1	20	-1	2	18
Cc1cc(/C=C2\SC(=O)N(CC(=O)Nc3ccccc3F)C2=O)c(C)n1C	42*	-2	-4	6	-8	-7	26*
CC(=O)c1ccc(N2CCN(C(=O)Nc3ccc(Cl)cc3)CC2)cc1	27*	4	1	17	-5	14	18
CCOc1ccc(C(=O)Cn2cnc3ccccc3c2=O)cc1	34*	-1	-1	-11	-6	3	23
CC(=O)Nc1c2c3c(cccc3n(C)c1=O)C(=O)c1ccccc1-2	3	3	-7	12	2	4	.
COc1cccc(-n2c(SCC(N)=O)nc3c([nH]c4ccccc43)c2=O)c1	174*	0	0	0	4	2	1
COc1ccc(S(=O)(=O)N2CCCCCC2)cc1C(=O)N1CCCC(C(F)(F)F)C1 (stereo not drawn)	-1	1	2	-1	-1	-4	.
COc1cc(C2c3c(oc4ccccc4c3=O)C(=O)N2Cc2ccco2)ccc1O (stereo not drawn)	1	-4	-2	0	1	-3	.
Cc1ccc2c3c(cccc13)-c1ccccc1C2=O	-6	-6	-10	20	-3	7	.
C=CCN1C(=O)/C(=C2/Sc3ccccc3N2CCCS(=O)(=O)O)SC1=S	-2	14	-1	2	7	2	.
CCOc1ccc(C2Nc3ccccc3NC3=C2C(=O)CC(C)(C)C3)cc1OC (stereo not drawn)	0	0	0	-6	-1	-1	.
C=CCNCC(=O)NN=C(c1ccccc1)c1ccccc1	5	-7	2	-6	1	4	.
C=CCN(CC=C)C(=S)Nc1cc(Cl)ccc1OC	2	1	2	4	3	2	.
COc1ccccc1-c1nnc(C2CCN(S(=O)(=O)c3cccc([N+](=O)[O-])c3)CC2)o1	20	1	-1	11	0	2	.
O=C1Nc2ccc([N+](=O)[O-])cc2OC1CCN1CCN(Cc2ccc3c(c2)OCO3)CC1 (stereo not drawn)	72*	1	-5	18	9	1	79*	LYPLA2 gel ABPP=61*
CC(C)CCN1C(=O)c2ccc(C(=O)NCc3ccco3)cc2C1=O	28*	3	-1	-7	3	7	21
O=C(c1ccc2c(c1)OCO2)N1CCN(c2ccccc2)CC1	8	1	2	15	1	0	.
COc1cccc(CCN2CCC(CNS(=O)(=O)c3cc(-c4cc(C)no4)ccc3C)CC2)c1	28*	-1	4	-18	-3	2	35*
COc1ccc(CCN2C(=O)CC(NNc3ccc([N+](=O)[O-])cc3)C2=O)cc1OC (stereo not drawn)	51*	-2	-4	1	5	1	54*	LYPLA2 gel ABPP=17
COc1cccc(OCC(O)CN2CCC(CN3C(=O)c4cccc5cccc(c45)C3=O)CC2)c1 (stereo not drawn)	39*	-1	1	6	-3	9	51*	LYPLA2 gel ABPP=12
CC(=O)c1ccc(N2CCN(C(=O)CCCn3c(=O)[nH]c4ccccc4c3=O)CC2)cc1	53*	-3	-3	-19	-4	6	49*
CCN(CC(=O)Nc1c(F)cccc1F)C(=O)CNC(=O)c1ccc2c(c1)OCO2	2	0	-1	9	-3	2	.
O=c1ccc(-c2ccccc2)nn1Cc1ccc(F)cc1	27*	7	0	-11	1	1	24
CCN(CC)C(=O)c1ccc(S(=O)(=O)N2CCC(c3nc4ccccc4s3)CC2)cc1	27*	2	0	-13	8	6	16
O=C1c2ccccc2C(=O)c2c1ccc(C(=O)N1CCCCC1)c2NCCO	4	1	-3	11	8	2	.
SMILES	LYPLA2 inh	Fam108B counter	MEX-5 binding	PREPL inhibitor	PME-1 primary	LYPLA1 counter	LYPLA2 confirm	others
c1ccc(-c2cc3c(ccc4nonc43)nn2)cc1	1	-3	-1	12	-1	0	.
O=[N+]([O-])c1cccc2ccc(/C=C/c3ccc(Cl)cc3)nc12	-2	3	2	14	-6	-2	.
O=C(Nc1ccc(-c2nc3ccccc3s2)c(O)c1)C1=COCCO1	-3	-5	2	10	-5	-3	.
COc1ccccc1-c1nnc(C2CCN(S(=O)(=O)c3ccc([N+](=O)[O-])cc3)CC2)o1	75*	2	3	18	2	2	72*	LYPLA2 gel ABPP=58*
COc1ccc(N2CCN(C(=O)c3cc4c(s3)-c3ccccc3S(=O)(=O)C4)CC2)cc1	89*	1	-1	37	2	1	97*	LYPLA2 gel ABPP=100*
COC(=O)N/N=C/c1ccccc1OCCOc1ccc(OC)cc1	35*	-1	1	4	-6	1	42*
COc1ccc(N2CCN(C(=O)Cc3ccc(C)cc3)CC2)cc1	-3	2	-1	2	-4	0	.
N#Cc1ccc(OCC(=O)N2CCN(c3ccc(C(F)(F)F)cn3)CC2)cc1	64*	.	.	-8	4	4	32*
COc1ccc(N2CCN(C(=O)Cc3ccc(-n4c(=O)[nH]c5ccccc5c4=O)cc3)CC2)cc1	57*	6	0	17	0	10	51*	LYPLA2 gel ABPP=28
Cc1cc(C)cc(S(=O)(=O)Cc2noc(C(=O)NCc3ccccc3)c2C(=O)NCc2ccccc2)c1	.	.	.	6	.	.	.
Cc1ccccc1-c1noc(CCC(=O)NCCc2ccccc2)n1	0	-4	0	-21	3	-1	.
CC(=O)N1c2ccc(S(=O)(=O)NCC3CCC(C(=O)NCc4ccc(C)cc4)CC3)cc2CC1C (stereo not drawn)	28*	7	1	2	1	-2	28*
